# Hit rate of the full screen: of about 5,500 compounds, about 2,000 (36%) were called active. Inconclusive results (about 18%) are left out. Some of the results follow. A number with no mark means an inactive call. Rule as the data show it: active = normalized growth mostly below about 0.91 (no sharp cut-off); inconclusive = no clear call, values can overlap the other calls; inactive = mostly above about 0.92.
# Assay: chemical genetic growth profiling, strain panel (AID 1159580);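 also: tested at 20 µM; growth read once vehicle control cultures reached saturation at 30 °C; 1 = growth at the plate median or of vehicle wells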
# Conditions: S. cerevisiae deletion strains, growth OD
# [1] = locus YAL040C, strain CLN3, stronger effect = lower value
# [2] = locus YCL061C, strain MRC1 (second series), stronger effect = lower value
# [3] = locus YER002W, strain NOP16, stronger effect = lower value
# [4] = locus YGR078C, strain PAC10, stronger effect = lower value
# [5] = locus YGR229C, strain SMI1, stronger effect = lower value
# [6] = locus YJR075W, strain HOC1, stronger effect = lower value
# [7] = locus YNL175C, strain NOP13, stronger effect = lower value
# [8] = locus YNL197C, strain WHI3, stronger effect = lower value
# [9] = locus YNL224C, strain SQS1, stronger effect = lower value
# [10] = locus YNL322C, strain KRE1, stronger effect = lower value
# [11] = locus YOR083W, strain WHI5 (second series), stronger effect = lower value
# [12] = locus YDR363W, strain ESC2, stronger effect = lower value
# [13] = locus YNL153C, strain GIM3, stronger effect = lower value
compound,measurement,setting,value
NCCNC(=O)Cc1ccc(NC(=O)Cc2ccc(Nc3ncnc4c3ncn4[C@@H]3O[C@H](CO)[C@H](O)C3O)cc2)cc1 (some centres not stated),normalized growth,[1],1.01
same,normalized growth,[2],0.999
same,normalized growth,[3],0.999
same,normalized growth,[4],1.01
same,normalized growth,[5],1.03
same,normalized growth,[6],1
same,normalized growth,"locus YMR263W, strain SAP30, stronger effect = lower value",1.01
same,normalized growth,[7],1.01
same,normalized growth,[8],1.02
same,normalized growth,[9],0.994
same,normalized growth,[10],1
same,normalized growth,[11],1.02
COC(=O)N1CCN(C(=O)Cc2ccc(Cl)c(Cl)c2)C(CN2CCCC2)C1 (configuration not stated),normalized growth,[1],0.997
same,normalized growth,[2],1.01
same,normalized growth,"locus YDR150W, strain NUM1, stronger effect = lower value",1
same,normalized growth,[12],1
same,normalized growth,[3],0.995
same,normalized growth,[4],1
same,normalized growth,[5],0.982
same,normalized growth,[6],1.01
same,normalized growth,"locus YMR307W, strain GAS1, stronger effect = lower value",1
same,normalized growth,"locus YNL128W, strain TEP1, stronger effect = lower value",1.01
same,normalized growth,[13],1
same,normalized growth,[7],1.01
same,normalized growth,[8],1.04
same,normalized growth,[9],1
same,normalized growth,[10],1.01
same,normalized growth,[11],1.05
same,normalized growth,"locus YPL241C, strain CIN2, stronger effect = lower value",1
Cc1nc(-c2ccc(C(F)(F)F)cn2)[nH]c(=O)c1Cl,normalized growth,"locus YAR019C, strain CDC15, stronger effect = lower value",0.899
same,normalized growth,"locus YBL105C, strain PKC1, stronger effect = lower value",0.932
same,normalized growth,"locus YBR135W, strain CKS1, stronger effect = lower value",0.916
same,normalized growth,"locus YBR136W, strain MEC1, stronger effect = lower value",0.922
same,normalized growth,"locus YBR160W, strain CDC28, stronger effect = lower value",0.922
same,normalized growth,"locus YDL017W, strain CDC7, stronger effect = lower value",0.938
same,normalized growth,"locus YDL028C, strain MPS1, stronger effect = lower value",0.909
same,normalized growth,"locus YDL101C, strain DUN1, stronger effect = lower value",0.939
same,normalized growth,"locus YDL108W, strain KIN28, stronger effect = lower value",0.921
same,normalized growth,"locus YDL132W, strain cdc53, stronger effect = lower value",0.905
same,normalized growth,"locus YDL214C, strain PRR2, stronger effect = lower value",0.86
same,normalized growth,"locus YDR052C, strain DBF4, stronger effect = lower value",0.943
same,normalized growth,"locus YDR054C, strain cdc34, stronger effect = lower value",0.887
same,normalized growth,"locus YDR226W, strain ADK1, stronger effect = lower value",0.924
same,normalized growth,"locus YDR477W, strain SNF1, stronger effect = lower value",0.833
same,normalized growth,"locus YER123W, strain YCK3, stronger effect = lower value",0.692
same,normalized growth,"locus YER133W, strain GLC7, stronger effect = lower value",0.831
same,normalized growth,"locus YFL009W, strain cdc4, stronger effect = lower value",0.896
same,normalized growth,"locus YFL029C, strain CAK1, stronger effect = lower value",0.901
same,normalized growth,"locus YFR003C, strain YPI1, stronger effect = lower value",0.929
same,normalized growth,"locus YFR019W, strain FAB1, stronger effect = lower value",0.908
same,normalized growth,"locus YFR028C, strain CDC14, stronger effect = lower value",0.918
same,normalized growth,"locus YGR040W, strain KSS1, stronger effect = lower value",0.834
same,normalized growth,"locus YGR052W, strain FMP48, stronger effect = lower value",0.815
same,normalized growth,"locus YGR092W, strain DBF2, stronger effect = lower value",0.689
same,normalized growth,"locus YHR079C, strain IRE1, stronger effect = lower value",0.639
same,normalized growth,"locus YHR082C, strain KSP1, stronger effect = lower value",0.945
same,normalized growth,"locus YHR205W, strain SCH9, stronger effect = lower value",0.978
same,normalized growth,"locus YIL147C, strain SLN1, stronger effect = lower value",0.919
same,normalized growth,"locus YJL095W, strain BCK1, stronger effect = lower value",0.675
same,normalized growth,"locus YJL128C, strain PBS2, stronger effect = lower value",0.928
same,normalized growth,"locus YJL157C, strain FAR1, stronger effect = lower value",0.813
same,normalized growth,"locus YJR016C, strain ILV3, stronger effect = lower value",0.924
same,normalized growth,"locus YJR066W, strain TOR1 (second series), stronger effect = lower value",0.769
same,normalized growth,"locus YJR066W, strain TOR1, stronger effect = lower value",0.848
same,normalized growth,"locus YKL048C, strain ELM1, stronger effect = lower value",0.927
same,normalized growth,"locus YKL067W, strain YNK1, stronger effect = lower value",0.857
same,normalized growth,"locus YKL101W, strain HSL1, stronger effect = lower value",0.88
same,normalized growth,"locus YKL193C, strain SDS22, stronger effect = lower value",0.903
same,normalized growth,"locus YKL203C, strain TOR2, stronger effect = lower value",0.886
same,normalized growth,"locus YLR113W, strain HOG1, stronger effect = lower value",0.651 (active)
same,normalized growth,"locus YLR133W, strain CKI1, stronger effect = lower value",0.857
same,normalized growth,"locus YLR403W, strain SFP1, stronger effect = lower value",0.809
same,normalized growth,"locus YML070W, strain DAK1, stronger effect = lower value",0.825
same,normalized growth,"locus YMR001C, strain CDC5, stronger effect = lower value",0.914
same,normalized growth,"locus YMR205C, strain PFK2 (second series), stronger effect = lower value",0.859
same,normalized growth,"locus YMR277W, strain FCP1, stronger effect = lower value",0.893
same,normalized growth,"locus YNL006W, strain LST8, stronger effect = lower value",0.957
same,normalized growth,"locus YNL020C, strain ARK1, stronger effect = lower value",0.853
same,normalized growth,"locus YNL161W, strain CBK1, stronger effect = lower value",0.912
same,normalized growth,"locus YNL183C, strain NPR1, stronger effect = lower value",0.696
same,normalized growth,"locus YNL207W, strain RIO2, stronger effect = lower value",0.919
same,normalized growth,"locus YNL222W, strain SSU72, stronger effect = lower value",0.905
same,normalized growth,"locus YNL307C, strain MCK1 (second series), stronger effect = lower value",0.826
same,normalized growth,"locus YOL078W, strain AVO1, stronger effect = lower value",0.896
same,normalized growth,"locus YOL136C, strain PFK27, stronger effect = lower value",0.868
same,normalized growth,"locus YOR061W, strain CKA2, stronger effect = lower value",0.858
same,normalized growth,"locus YOR119C, strain RIO1, stronger effect = lower value",0.821
same,normalized growth,"locus YOR231W, strain MKK1, stronger effect = lower value",0.685
same,normalized growth,"locus YOR329C, strain SCD5, stronger effect = lower value",0.93
same,normalized growth,"locus YPL031C, strain PHO85, stronger effect = lower value",0.787
same,normalized growth,"locus YPL153C, strain RAD53, stronger effect = lower value",0.755
same,normalized growth,"locus YPL204W, strain HRR25, stronger effect = lower value",0.777
same,normalized growth,"locus YPL209C, strain IPL1, stronger effect = lower value",0.926
same,normalized growth,"locus YPL256C, strain CLN2, stronger effect = lower value",0.72 (active)
same,normalized growth,"locus YPR025C, strain CCL1, stronger effect = lower value",0.923
same,normalized growth,"locus YPR106W, strain ISR1, stronger effect = lower value",0.95
same,normalized growth,"locus YPR111W, strain DBF20, stronger effect = lower value",0.937
same,normalized growth,"strain NNK1, stronger effect = lower value",0.932
same,normalized growth,"strain TSCII, stronger effect = lower value",0.888
CN1CCC23CCCC[C@H]2C1Cc1ccc(O)cc13 (some centres not stated),normalized growth,[1],1.01
same,normalized growth,[2],1
same,normalized growth,[12],1.03
same,normalized growth,[3],0.998
same,normalized growth,[5],1.04
same,normalized growth,[6],1.01
same,normalized growth,[13],1.02
same,normalized growth,[7],1.01
same,normalized growth,[8],1.05
same,normalized growth,[9],1.01
same,normalized growth,[10],1.02
same,normalized growth,[11],0.989
same,normalized growth,"locus YPL055C, strain LGE1, stronger effect = lower value",0.998

# From PubChem BioAssay AID1159580 (chemical genetic matrix, 2015)
